According to the supplement of paper PMC8728848:
The entries come from a sample that favours the strongest signals as a whole.

Columns and labels:
Assay in all cases: glycan array binding signal (z-score within array); higher = stronger binding
Conditions in all cases: glycan notation: IUPAC condensed, linker removed
[1] = molecular target: Fuc(a1-2)Gal(b1-3)GalNAc(a1-3)[Fuc(a1-2)]Gal(b1-4)GlcNAc
Outline: (§1)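 From the Consortium for Functional Glycomics database, 3228 arrays were curated, keeping only those whose protein sequence was available. Binding is given as a within-array Z-score averaged across arrays sharing a protein sequence and across linkers. Negative Z-scores can be read as non-binding.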

[2] = molecular target: Fuc(a1-2)Gal(b1-3)GlcNAc(b1-3)[Gal(b1-4)GlcNAc(b1-6)]Gal(b1-4)Glc
Outline: as §1

[3] = molecular target: Fuc(a1-2)Gal(b1-4)GlcNAc(b1-6)GalNAc
Outline: as §1

[4] = molecular target: Fuc(a1-2)Gal3S(b1-4)GlcNAc
Outline: as §1

Fuc(a1-2)[Gal(a1-3)]Gal = molecular target: Fuc(a1-2)[Gal(a1-3)]Gal
Outline: as §1

[5] = molecular target: Fuc(a1-2)[GalNAc(a1-3)]Gal(b1-3)GlcNAc
Outline: as §1

Fuc(a1-4)GlcNAc = molecular target: Fuc(a1-4)GlcNAc
Outline: as §1

[6] = molecular target: Gal(a1-3)Gal(b1-3)GlcNAc(b1-6)GalNAc
Outline: as §1

[7] = molecular target: Gal(a1-3)Gal(b1-4)GlcNAc(b1-2)Man(a1-3)[Gal(a1-3)Gal(b1-4)GlcNAc(b1-2)Man(a1-6)]Man(b1-4)GlcNAc(b1-4)GlcNAc
Outline: as §1

Gal(b1-3)GalNAc = molecular target: Gal(b1-3)GalNAc
Outline: as §1

[8] = molecular target: Gal(b1-3)GalNAc(a1-3)[Fuc(a1-2)]Gal(b1-4)Glc
Outline: as §1

[9] = molecular target: Gal(b1-3)GlcNAc(b1-2)Man(a1-3)[Gal(b1-3)GlcNAc(b1-2)Man(a1-6)]Man(b1-4)GlcNAc(b1-4)GlcNAc
Outline: as §1

[10] = molecular target: Gal(b1-3)GlcNAc(b1-2)[Gal(b1-3)GlcNAc(b1-6)]Man(a1-6)[Gal(b1-3)GlcNAc(b1-2)Man(a1-3)]Man(b1-4)GlcNAc(b1-4)GlcNAc
Outline: as §1

[11] = molecular target: Gal(b1-3)GlcNAc(b1-3)Gal(b1-3)GlcNAc
Outline: as §1

[12] = molecular target: Gal(b1-3)[GlcNAc(b1-6)]GalNAc
Outline: as §1

[13] = molecular target: Gal(b1-3)[Neu5Ac(a2-6)]GlcNAc(b1-4)Gal(b1-4)Glc
Outline: as §1

[14] = molecular target: Gal(b1-4)GlcNAc(b1-3)Gal(b1-3)GalNAc
Outline: as §1

[15] = molecular target: Gal(b1-4)GlcNAc(b1-3)Gal(b1-4)GlcNAc(b1-2)[Gal(b1-4)GlcNAc(b1-3)Gal(b1-4)GlcNAc(b1-6)]Man(a1-6)[Gal(b1-4)GlcNAc(b1-3)Gal(b1-4)GlcNAc(b1-2)Man(a1-3)]Man(b1-4)GlcNAc(b1-4)[Fuc(a1-6)]GlcNAc
Outline: as §1

[16] = molecular target: Gal(b1-4)GlcNAc(b1-3)Gal(b1-4)GlcNAc(b1-3)Gal(b1-4)GlcNAc(b1-2)Man(a1-3)[Gal(b1-4)GlcNAc(b1-3)Gal(b1-4)GlcNAc(b1-3)Gal(b1-4)GlcNAc(b1-2)Man(a1-6)]Man(b1-4)GlcNAc(b1-4)[Fuc(a1-6)]GlcNAc
Outline: as §1

[17] = molecular target: Gal(b1-4)GlcNAc(b1-3)Gal(b1-4)GlcNAc(b1-3)Gal(b1-4)GlcNAc(b1-2)[Gal(b1-4)GlcNAc(b1-3)Gal(b1-4)GlcNAc(b1-3)Gal(b1-4)GlcNAc(b1-6)]Man(a1-6)[Gal(b1-4)GlcNAc(b1-3)Gal(b1-4)GlcNAc(b1-3)Gal(b1-4)GlcNAc(b1-2)Man(a1-3)]Man(b1-4)GlcNAc(b1-4)[Fuc(a1-6)]GlcNAc
Outline: as §1

[18] = molecular target: Gal(b1-4)GlcNAc(b1-3)[Fuc(a1-3)GlcNAc(b1-6)]Gal(b1-4)Glc
Outline: as §1

[19] = molecular target: Gal(b1-4)GlcNAc(b1-6)GalNAc
Outline: as §1

[20] = molecular target: Gal(b1-4)GlcNAc(b1-6)[Gal(b1-3)]GalNAc
Outline: as §1

[21] = molecular target: GalNAc(b1-3)Gal(a1-4)Gal(b1-4)GlcNAc(b1-3)Gal(b1-4)Glc
Outline: as §1

GalNAc(b1-3)GalNAc = molecular target: GalNAc(b1-3)GalNAc
Outline: as §1

[22] = molecular target: GalNAc3S(b1-4)[Fuc(a1-3)]GlcNAc
Outline: as §1

B1: MpAFP NterminalRI GFP (Marinomonas primoryensis) (protein)
chain: MSDNQFPFATLGNAIGFITKLDGSVTVQSIDGQERVLKLGDPIFFGETVLTGGSGSVTIAFVDGTDVVIGGDSIVEMTDEIYNTGDNEDLVADSSSEIDALQNAILAGDDPTLIQDAPAAGNTLADQQRVDVSIERNDNSAQAGFGVDTQSSLPTYGYDTDNGNGGQATEREYSAPSLSRTLNQSPLLEHHHHHH
- glycan array binding signal (z-score) [1]: -0.525
- glycan array binding signal (z-score) [2]: -0.221
- glycan array binding signal (z-score) [3]: 1.68
- glycan array binding signal (z-score) [4]: -0.495
- glycan array binding signal (z-score) (Fuc(a1-2)[Gal(a1-3)]Gal): -0.494
- glycan array binding signal (z-score) [5]: -0.215
- glycan array binding signal (z-score) (Fuc(a1-4)GlcNAc): 2.46
- glycan array binding signal (z-score) [6]: -0.446
- glycan array binding signal (z-score) [7]: -0.164
- glycan array binding signal (z-score) (Gal(b1-3)GalNAc): -0.228
- glycan array binding signal (z-score) [8]: -0.422
- glycan array binding signal (z-score) [9]: -0.119
- glycan array binding signal (z-score) [10]: -0.305
- glycan array binding signal (z-score) [11]: -0.424
- glycan array binding signal (z-score) [12]: -0.473
- glycan array binding signal (z-score) [13]: -0.565
- glycan array binding signal (z-score) [14]: -0.412
- glycan array binding signal (z-score) [15]: 4.16
- glycan array binding signal (z-score) [16]: 0.649
- glycan array binding signal (z-score) [17]: 2.76
- glycan array binding signal (z-score) [18]: -0.081
- glycan array binding signal (z-score) [19]: -0.473
- glycan array binding signal (z-score) [20]: 0.083
- glycan array binding signal (z-score) [21]: -0.509
- glycan array binding signal (z-score) (GalNAc(b1-3)GalNAc): -0.576
- glycan array binding signal (z-score) [22]: -0.39
